Test results reported in PubChem BioAssay (EPA / NIEHS).
Results filed as inconclusive are left out. Active and inactive are the calls of the source. How the source made its calls, unless noted: active means hit-call score of the fitted dose curve at least 0.9, where 1 is the maximum; inactive means score below 0.9.

How the values were obtained:
[1] = CCTE_Harrill_HTTr_Viability_DMEM_6hr: (Pilot) CCTE's 6-hour Cell Viability Assessment for the High-Throughput Transcriptomics (HTTr) Platform, in MCF-7 cells cultured in DMEM + 10% fetal bovine serum, Harrill Lab (AID 2283973)
How it was run: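 Propidium iodide uptake imaged by high-content analysis after six hours of chemical treatment in an eight-concentration series. Cells: MCF-7 grown in DMEM with 10% fetal bovine serum; DMSO as baseline.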

[2] = CCTE_Harrill_HTTr_Viability_DMEM_12hr: (Pilot) CCTE's 12-hour Cell Viability Assessment for the High-Throughput Transcriptomics (HTTr) Platform, in MCF-7 cells cultured in DMEM + 10% fetal bovine serum, Harrill Lab (AID 2283974)
How it was run: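 Propidium iodide dye exclusion imaged by high-content microscopy after 12 h chemical exposure (eight concentrations) of MCF-7 cells grown in DMEM plus 10% FBS; values fitted in both directions relative to DMSO.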

[3] = CCTE_Harrill_HTTr_Viability_DMEM_24hr: (Pilot) CCTE's 24-hour Cell Viability Assessment for the High-Throughput Transcriptomics (HTTr) Platform, in MCF-7 cells cultured in DMEM + 10% fetal bovine serum, Harrill Lab (AID 2283975)
Description: This is a cell-based assay that evaluates cell viability using high content imaging to evaluate membrane integrity using propidium iodide dye exclusion in a 384 well format.One of seven assay components measured from the CCTE_Harrill_HTTr_Viability assay. This was part of a pilot experiment. This is a cell-based assay that evaluates cell viability in MCF-7 cells cultured in DMEM + 10% fetal bovine serum. High content imaging is used to evaluate membrane integrity using propidium iodide dye exclusion. Measurements are taken at 24 hours after chemical dosing in 384-well format.The assay component endpoint CCTE_Harrill_HTTr_Viability_DMEM_24hr was analyzed with bidirectional fitting relation to DMSO as the negative control and baseline of activity. Using a type of viability reporter to understand changes in cytotoxicity, gain-of-signal activity can be used to evaluate membrane integrity using propidium iodide dye exclusion. To generalize the intended target to other relatable targets, this assay endpoint is annotated to cell cycle, where the subfamily is cytotoxicity.
Chemicals were tested in MCF7 cells in an eight point dilution series with a twenty-four hour exposure duration.

[4] = CCTE_Harrill_HTTr_Viability_PRF_DMEM_6hr: (Pilot) CCTE's 6-hour Cell Viability Assessment for the High-Throughput Transcriptomics (HTTr) Platform, in MCF-7 cells cultured phenol red-free DMEM + 10% charcoal-stripped fetal bovine serum, Harrill Lab (AID 2283976)
How it was run: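 Membrane integrity by high-content imaging of propidium iodide uptake, six hours after dosing with eight concentrations. Cells: MCF-7 grown in phenol red-free DMEM plus 10% charcoal-stripped serum; DMSO serves as baseline for bidirectional fits.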

[5] = CCTE_Harrill_HTTr_Viability_PRF_DMEM_12hr: (Pilot) CCTE's 12-hour Cell Viability Assessment for the High-Throughput Transcriptomics (HTTr) Platform, in MCF-7 cells cultured in phenol red-free DMEM + 10% charcoal-stripped fetal bovine serum, Harrill Lab (AID 2283977)
How it was run: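 Membrane integrity was scored via propidium iodide dye exclusion imaging, fitted in both directions relative to DMSO. Compounds ran as eight-point dilutions for 12 hours on MCF-7 grown in phenol red-free DMEM plus 10% charcoal-stripped serum.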

[6] = TOX21_TRB_BLA_Antagonist_Followup_viability: Viability Assessment in the Tox21 Thyroid Hormone Receptor beta Antagonism Beta-lactamase (BLA) Follow-Up Assay (AID 2283961; active means hit-call score of the fitted dose curve at least 0.9, where 1 is the maximum)
How it was run: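 ATP-based CellTiter-Glo luminescence (30 min, room temperature) run in the same wells as the TRβ-bla readout. Cells: GeneBLAzer HEK293T expressing GAL4-TRβ LBD, exposed 18 h at 37C to compounds at 11 concentrations in triplicate, stripped-serum medium.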

THRB (gene 7068) [7] = target: THRB (gene 7068) (UniProt P10828); experiment: TOX21_TRB_COA_Antagonist_Followup_ratio: Tox21 Thyroid Hormone Receptor beta Antagonism through Coactivator Recruitment Follow-Up Assay, Ratio (AID 2283967; active means hit-call score of the fitted dose curve at least 0.9, where 1 is the maximum)
THRB (gene 7068), sequence (P10828 whole entry, looked up, the tested form may be a part): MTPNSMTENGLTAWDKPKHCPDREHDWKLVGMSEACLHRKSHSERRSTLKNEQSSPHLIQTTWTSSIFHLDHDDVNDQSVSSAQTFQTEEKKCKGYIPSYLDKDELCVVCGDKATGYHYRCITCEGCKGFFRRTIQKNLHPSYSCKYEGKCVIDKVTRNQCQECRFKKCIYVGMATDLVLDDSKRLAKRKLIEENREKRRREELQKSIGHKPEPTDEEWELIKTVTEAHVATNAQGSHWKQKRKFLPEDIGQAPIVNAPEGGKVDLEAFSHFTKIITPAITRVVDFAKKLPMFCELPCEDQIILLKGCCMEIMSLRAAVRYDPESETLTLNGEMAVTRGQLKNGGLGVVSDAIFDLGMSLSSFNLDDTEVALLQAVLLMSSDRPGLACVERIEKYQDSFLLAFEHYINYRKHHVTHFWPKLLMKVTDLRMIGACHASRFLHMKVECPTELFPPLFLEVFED
How it was run: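 GST-TRb LBD 5.0 nM + 0.10% BSA, compound added; fluorescein-SRC-2 peptide 200 nM, Tb-anti-GST Ab 2 nM. TR-FRET, ex 340 / em 520:495 ratio. Norm: DMSO 0%, T3 100%.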

[8] = TOX21_TR_RXR_BLA_Antagonist_Followup_viability: Viability Assessment in the Tox21 Thyroid Hormone Receptor beta Retinoid X Receptor alpha (RXRa) Antagonism Beta-lactamase (BLA) Follow-Up Assay (AID 2283979; active means hit-call score of the fitted dose curve at least 0.9, where 1 is the maximum)
How it was run: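 RXRa-bla HEK293T cells (2,500/well, phenol red-free DMEM, 2% charcoal-stripped FBS) were attached 5 h, then exposed to compounds at 11 concentrations in triplicate for 16 h at 37C. Viability measured by CellTiter-Glo ATP luminescence, bidirectional fitting versus DMSO.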

THRB (gene 7068) [9] = target: THRB (gene 7068) (UniProt P10828); experiment: TOX21_TRB_COA_Agonist_Followup_ratio: Tox21 Thyroid Hormone Receptor beta Agonism through Coactivator Recruitment Follow-Up Assay, Ratio (AID 2283963)
How it was run: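 Agonism is measured as coactivator recruitment in a purified-protein TR-FRET format, using GST-TRβ LBD at 5.0 nM, fluorescein-SRC-2 peptide at 200 nM and Tb-labeled anti-GST antibody at 2 nM. Values are 520:495 nm ratios relative to DMSO (0%) and T3 (100%).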

[10] = target: Retinoic acid receptor RXR-alpha (Homo sapiens) (UniProt P19793); experiment: TOX21_TR_RXR_BLA_Agonist_Followup_ratio: Tox21 Thyroid Hormone Receptor beta Retinoid X Receptor alpha (RXRa) Agonism Beta-lactamase (BLA) Follow-Up Assay, Ratio (AID 2283968; active means hit-call score of the fitted dose curve at least 0.9, where 1 is the maximum)
Retinoic acid receptor RXR-alpha (Homo sapiens), sequence (P19793 whole entry, looked up): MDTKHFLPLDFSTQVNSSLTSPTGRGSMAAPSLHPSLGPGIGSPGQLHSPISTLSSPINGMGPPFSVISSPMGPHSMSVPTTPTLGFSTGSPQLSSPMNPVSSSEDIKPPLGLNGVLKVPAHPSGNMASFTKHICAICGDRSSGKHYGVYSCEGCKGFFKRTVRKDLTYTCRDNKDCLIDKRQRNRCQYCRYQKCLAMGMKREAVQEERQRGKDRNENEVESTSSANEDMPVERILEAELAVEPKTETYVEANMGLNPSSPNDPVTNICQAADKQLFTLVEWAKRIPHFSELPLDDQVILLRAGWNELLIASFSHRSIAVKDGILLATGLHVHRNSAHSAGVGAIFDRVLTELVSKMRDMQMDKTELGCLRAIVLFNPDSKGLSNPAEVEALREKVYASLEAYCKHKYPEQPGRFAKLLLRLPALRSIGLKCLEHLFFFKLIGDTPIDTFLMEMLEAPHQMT
How it was run: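 Cells were first allowed to attach for 5 h, after which compounds in DMSO were pinned at 11 concentrations and incubated 16 h at 37C. LiveBLAzer CCF4-AM substrate was then added for 2 h at room temperature before reading 460 and 530 nm fluorescence.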

In the case of `COC(=O)[C@H]1[C@H]2C[C@@H]3c4[nH]c5cc(OC)ccc5c4CCN3C[C@H]2C[C@@H](OC(=O)c2cc(OC)c(OC)c(OC)c2)[C@@H]1OC`, the outcome [1] is reported as “inactive”, the outcome [2] is reported as “inactive” and the outcome [3] is reported as “inactive”. The outcome [4] was “inactive” and the outcome [5] was “inactive”.

For `Cc1c(C)c2c(c(C)c1O)CCC(C)(COc1ccc(CC3SC(=O)NC3=O)cc1)O2` (stereo not given), the outcome [1] was “inactive”, the outcome [2] was “inactive” and the outcome [3] was “inactive”. For the same molecule, the outcome [4] was “inactive” and the outcome [5] was “inactive”.

For `Nc1nc(Cl)nc2c1ncn2[C@H]1C[C@H](O)[C@@H](CO)O1`, the outcome [6] was “inactive”, the outcome (THRB (gene 7068) [7]) was “inactive” and the outcome [1] was “inactive”. For the same molecule, the outcome [2] was “inactive”, the outcome [3] was “inactive” and the outcome [4] was “inactive”. The outcome [5] was “inactive” and the outcome [8] was “inactive”.

For `CC(=O)O[C@]1(C(C)=O)CC[C@H]2[C@@H]3C=C(Cl)C4=CC(=O)[C@@H]5C[C@@H]5[C@]4(C)[C@H]3CC[C@@]21C`, the outcome [1] was “inactive”, the outcome [2] was “inactive” and the outcome [3] was “inactive”. The outcome [4] was “inactive” and the outcome [5] was “inactive”.

In the case of `CCN(CC)CCOc1ccc(C(=C(Cl)c2ccccc2)c2ccccc2)cc1`, the AC50 [1] is reported as 82.4 µM (active), the AC50 [2] is reported as 65.3 µM (active) and the AC50 [3] is reported as 54.8 µM (active). For the same molecule, the AC50 [4] was 70 µM (active) and the AC50 [5] was 65.8 µM (active).

For `Cc1occc(=O)c1O`, the outcome (THRB (gene 7068) [9]) was “inactive” and the outcome [10] was “inactive”.

In the case of `CC(C)OC(=O)C(C)(C)Oc1ccc(C(=O)c2ccc(Cl)cc2)cc1`, the outcome [1] is reported as “inactive”, the outcome [2] is reported as “inactive” and the outcome [3] is reported as “inactive”. For the same molecule, the outcome [4] was “inactive” and the outcome [5] was “inactive”.
